Measurements from PubChem BioAssay (NCI).
This is part of a sample that, as a whole, favours compounds with a hit. Of some 79,000 tested, about 15% had one in any assay. Values without a mark were called inactive. Calls of active or inactive are those of the source. No stated cut-off is given here; in the data, active means growth inhibition above about 70%; inactive means the rest.

Experiments:
[1] = NCI Yeast Anticancer Drug Screen. Data for the wt2 strain (AID 169);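 further: 0% = growth of vehicle-treated yeast cultures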; settings: S. cerevisiae wt2 strain growth inhibition, stronger effect = higher value
How it was run: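 The panel's yeast strains carry defined changes in DNA repair or cell cycle genes. Each strain is grown with compound, and growth loss is scored relative to vehicle.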

[2] = NCI Yeast Anticancer Drug Screen. Data for the mlh1 strain (AID 171);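 further: 0% = growth of vehicle-treated control cultures of the same strain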; settings: S. cerevisiae mlh1 strain growth inhibition, stronger effect = higher value
How it was run: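 Inhibition values reflect reduced yeast growth in the presence of compound, referenced to vehicle controls, using a strain chosen for its alteration in DNA repair or cell cycle control.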

[3] = NCI Yeast Anticancer Drug Screen. Data for the sgs1 strain (AID 173);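 further: 0% = growth of vehicle-only control cultures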; settings: S. cerevisiae sgs1 mutant, stronger effect = higher value
How it was run: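 Vehicle-treated cultures served as reference for growth inhibition of a yeast strain altered in DNA damage repair or cell cycle control after compound exposure.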

[4] = NCI Yeast Anticancer Drug Screen. Data for the mlh1 rad18 strain (AID 175); settings: S. cerevisiae mlh1 rad18 strain growth inhibition, stronger effect = higher value
How it was run: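 Inhibition values reflect reduced growth of mutant yeast versus vehicle-treated controls following compound exposure; the mutations affect DNA damage repair.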

[5] = NCI Yeast Anticancer Drug Screen. Data for the rad18 strain (AID 177); settings: S. cerevisiae rad18 mutant growth inhibition, stronger effect = higher value
How it was run: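 Steps: expose repair-mutant yeast to compound; measure growth; express as inhibition relative to vehicle control.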

[6] = NCI Yeast Anticancer Drug Screen. Data for the rad52 strain (AID 147);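 further: 0% = growth of vehicle-treated control cultures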; settings: S. cerevisiae rad52 mutant growth inhibition, stronger effect = higher value
How it was run: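 Inhibition of yeast growth, referenced to vehicle controls, was the measured output for a strain with defective DNA damage repair.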

[7] = NCI Yeast Anticancer Drug Screen. Data for the wt1 strain (AID 149);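 further: 0% = growth of vehicle-treated wt1 cultures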; settings: S. cerevisiae wt1 strain (SPY 50644) growth inhibition, stronger effect = higher value
How it was run: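 Yeast wt1 strain exposed to compounds; growth inhibition measured relative to vehicle-treated controls.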

[8] = NCI Yeast Anticancer Drug Screen. Data for the rad50EPP+ strain (AID 151);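 further: 0% = growth of vehicle-treated control cultures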; settings: S. cerevisiae rad50 mutant strain, stronger effect = higher value
How it was run: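 Genetically defined yeast (rad50EPP+, DNA damage repair alteration) is grown with compound, and inhibition of growth is expressed relative to vehicle-treated controls.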

[9] = NCI Yeast Anticancer Drug Screen. Data for the mgt1 strain (AID 153); settings: S. cerevisiae mgt1 mutant growth inhibition, stronger effect = higher value
How it was run: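 In the mgt1 strain, test compounds were added and growth inhibition was determined relative to vehicle-treated controls.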

[10] = NCI Yeast Anticancer Drug Screen. Data for the rad50 strain (AID 155);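 further: 0% = growth of vehicle-only cultures of the same strain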; settings: S. cerevisiae rad50 strain growth inhibition, stronger effect = higher value
How it was run: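 Yeast carrying a defined DNA repair defect were exposed to test compounds, and growth was compared with vehicle-treated controls to give percent inhibition.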

[11] = NCI Yeast Anticancer Drug Screen. Data for the mec2-1 strain (AID 157); settings: S. cerevisiae mec2-1 strain, stronger effect = higher value
How it was run: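 Each compound was tested on mec2-1 yeast, a strain altered in DNA damage repair or cell cycle control. Growth inhibition is reported relative to vehicle.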

[12] = NCI Yeast Anticancer Drug Screen. Data for the rad14 strain (AID 159);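 further: 0% = growth of vehicle-treated control cultures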; settings: S. cerevisiae rad14 strain growth inhibition, stronger effect = higher value
How it was run: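 Yeast cells carrying a defined DNA-repair defect were exposed to compounds, and growth inhibition was calculated relative to vehicle-treated control cultures.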

[13] = NCI Yeast Anticancer Drug Screen. Data for the sgs1 mgt1 strain (AID 161);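 further: 0% = growth of cultures given vehicle only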; settings: S. cerevisiae sgs1 mgt1 strain, stronger effect = higher value
How it was run: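 Genetically altered yeast, compound exposure, growth inhibition relative to vehicle.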

[14] = NCI Yeast Anticancer Drug Screen. Data for the CLN2oe strain (AID 163);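 further: 0% = growth of vehicle-only control cultures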; settings: S. cerevisiae CLN2oe strain, stronger effect = higher value
How it was run: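 First, the altered yeast strain was treated with each compound; second, its growth was measured; finally, inhibition was derived by comparison with vehicle controls.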

[15] = NCI Yeast Anticancer Drug Screen. Data for the cln2 rad14 strain (AID 165);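 further: 0% = growth equal to vehicle treated cultures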; settings: S. cerevisiae cln2 rad14 strain, stronger effect = higher value
How it was run: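 Test compounds were added to cln2 rad14 yeast cultures; inhibition of growth was then determined by comparison with vehicle treatment.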

[16] = NCI Yeast Anticancer Drug Screen. Data for the bub3 strain (AID 167); settings: S. cerevisiae bub3 mutant strain, stronger effect = higher value
How it was run: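 Compounds were applied to a genetically altered yeast strain carrying a cell-cycle control defect. Growth inhibition was scored against vehicle-treated controls.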

[17] = at 5.0 µM (retest, dose inferred, filed as 0.5)
[18] = at 50.0 µM (retest, dose inferred, filed as 5.0)

NNC(=O)CCc1cc2ccccc2c2ccccc12
growth inhibition ([1]; at 1.2 µM): -8%
growth inhibition ([1]; at 3.7 µM): 1%
growth inhibition ([1]; at 11.0 µM): 18%
growth inhibition ([1]; at 33.0 µM): 53%
growth inhibition ([1]; at 100.0 µM): 100% (active)
growth inhibition ([2]; at 1.2 µM): -13%
growth inhibition ([2]; at 3.7 µM): -6%
growth inhibition ([2]; at 11.0 µM): -3%
growth inhibition ([2]; at 33.0 µM): 38%
growth inhibition ([2]; at 100.0 µM): 99% (active)
growth inhibition ([3]; at 1.2 µM): -20%
growth inhibition ([3]; at 3.7 µM): -8%
growth inhibition ([3]; at 11.0 µM): 9%
growth inhibition ([3]; at 33.0 µM): 43%
growth inhibition ([3]; at 100.0 µM): 99% (active)
growth inhibition [4, 17]: 45%
growth inhibition [4, 18]: 98% (active)
growth inhibition ([4]; at 50.0 µM): 98.5% (active)
growth inhibition ([5]; at 1.2 µM): -6%
growth inhibition ([5]; at 3.7 µM): -5%
growth inhibition ([5]; at 11.0 µM): 0%
growth inhibition ([5]; at 33.0 µM): 30%
growth inhibition ([5]; at 100.0 µM): 99% (active)

CCCCOP(=O)(CCCP(=O)(OCCCC)OCCCC)OCCCC
growth inhibition ([6]; at 1.2 µM): 0%
growth inhibition ([6]; at 3.7 µM): 0%
growth inhibition ([6]; at 11.0 µM): 3%
growth inhibition ([6]; at 33.0 µM): 4%
growth inhibition ([6]; at 100.0 µM): 97% (active)
growth inhibition ([7]; at 1.2 µM): -3%
growth inhibition ([7]; at 3.7 µM): 0%
growth inhibition ([7]; at 11.0 µM): 0%
growth inhibition ([7]; at 33.0 µM): 5%
growth inhibition ([7]; at 100.0 µM): 94% (active)
growth inhibition ([8]; at 1.2 µM): -4%
growth inhibition ([8]; at 3.7 µM): -4%
growth inhibition ([8]; at 11.0 µM): -3%
growth inhibition ([8]; at 33.0 µM): -3%
growth inhibition ([8]; at 100.0 µM): -2%
growth inhibition ([9]; at 1.2 µM): -3%
growth inhibition ([9]; at 3.7 µM): -3%
growth inhibition ([9]; at 11.0 µM): -1%
growth inhibition ([9]; at 33.0 µM): 10%
growth inhibition ([9]; at 100.0 µM): 42%
growth inhibition ([10]; at 1.2 µM): -1%
growth inhibition ([10]; at 3.7 µM): 1%
growth inhibition [10, 17]: 7%
growth inhibition ([10]; at 11.0 µM): 1%
growth inhibition ([10]; at 33.0 µM): 7%
growth inhibition [10, 18]: 66%
growth inhibition ([10]; at 50.0 µM): 2.05%
growth inhibition ([10]; at 100.0 µM): 97% (active)
growth inhibition ([11]; at 1.2 µM): -6%
growth inhibition ([11]; at 3.7 µM): -3%
growth inhibition [11, 17]: -7%
growth inhibition ([11]; at 11.0 µM): 2%
growth inhibition ([11]; at 33.0 µM): 7%
growth inhibition [11, 18]: 48%
growth inhibition ([11]; at 50.0 µM): 49.5%
growth inhibition ([11]; at 100.0 µM): 95% (active)
growth inhibition ([12]; at 1.2 µM): 0%
growth inhibition ([12]; at 3.7 µM): 3%
growth inhibition ([12]; at 11.0 µM): 9%
growth inhibition ([12]; at 33.0 µM): 20%
growth inhibition ([12]; at 100.0 µM): 90% (active)
growth inhibition [13, 17]: 12%
growth inhibition [13, 18]: 50%
growth inhibition ([13]; at 50.0 µM): -2.15%
growth inhibition ([14]; at 1.2 µM): 1%
growth inhibition ([14]; at 3.7 µM): -3%
growth inhibition ([14]; at 11.0 µM): 7%
growth inhibition ([14]; at 33.0 µM): 29%
growth inhibition ([14]; at 100.0 µM): 81% (active)
growth inhibition [15, 17]: 7%
growth inhibition [15, 18]: 38%
growth inhibition ([15]; at 50.0 µM): 1.1%
growth inhibition ([16]; at 1.2 µM): -5%
growth inhibition ([16]; at 3.7 µM): -3%
growth inhibition [16, 17]: 0%
growth inhibition ([16]; at 11.0 µM): -2%
growth inhibition ([16]; at 33.0 µM): 1%
growth inhibition [16, 18]: 4%
growth inhibition ([16]; at 50.0 µM): 19.2%
growth inhibition ([16]; at 100.0 µM): 79% (active)
growth inhibition ([1]; at 1.2 µM): -2%
growth inhibition ([1]; at 3.7 µM): -5%
growth inhibition ([1]; at 11.0 µM): -4%
growth inhibition ([1]; at 33.0 µM): 0%
growth inhibition ([1]; at 100.0 µM): 96% (active)
growth inhibition ([2]; at 1.2 µM): -5%
growth inhibition ([2]; at 3.7 µM): -2%
growth inhibition ([2]; at 11.0 µM): 1%
growth inhibition ([2]; at 33.0 µM): 8%
growth inhibition ([2]; at 100.0 µM): 91% (active)
growth inhibition ([3]; at 1.2 µM): -3%
growth inhibition ([3]; at 3.7 µM): -1%
growth inhibition ([3]; at 11.0 µM): 0%
growth inhibition ([3]; at 33.0 µM): 5%
growth inhibition ([3]; at 100.0 µM): 93% (active)
growth inhibition [4, 17]: -2%
growth inhibition [4, 18]: 17%
growth inhibition ([4]; at 50.0 µM): 42.2%
growth inhibition ([5]; at 1.2 µM): -7%
growth inhibition ([5]; at 3.7 µM): 0%
growth inhibition ([5]; at 11.0 µM): 5%
growth inhibition ([5]; at 33.0 µM): 8%
growth inhibition ([5]; at 100.0 µM): 95% (active)
